# Among all 220,000 compounds or so, about 2,000 (0.91%) were called active. About 2% were inconclusive and are not listed. A selection follows. Potency and affinity values are given separately. Values without a mark were called inactive. Cut-off read from the data, not from the text of the source: inconclusive = inhibition above about 80% without an active follow-up result; inactive = below that; test concentration not stated here.
# Assay: M. tuberculosis H37Rv growth inhibitors, H37Rv strain (AID 1626);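 note: bacteria incubated seven days before Alamar blue readout; 0% = bacteria only wells and 100% = bacteria with antibiotic wells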
# Conditions: active compounds read high, concentration not given here
row,Structure (SMILES),inhibition [%]
1,COCCCNC(=S)N(Cc1ccccc1)Cc1nc2ccccc2c(=O)[nH]1,-7.77
2,NC(=O)C(=CNc1nc(-c2ccc(Cl)c(Cl)c2)cs1)C(N)=O,-3.81
3,OC1=C(O)c2nc3cc(C(F)(F)F)ccc3nc21,-3.35
4,COc1cccc(NCc2ccc([N+](=O)[O-])s2)c1,15.2
5,COc1ccc(NCc2ccc([N+](=O)[O-])s2)c(OC)c1,79.8
6,COC(=O)c1ccc(NC(=O)C2CCCO2)cc1 (stereo not given),-10.3
7,NC(=O)c1ccc(NC(=O)C2CCCO2)cc1 (stereo not given),-8.76
8,CCOC(=O)c1cc(NC(=O)C2CCCO2)cc(C(=O)OCC)c1 (stereo not given),3.41
9,COC(=O)c1ccc(NC(=O)c2ccc(NC(=O)C3CCCO3)cc2)cc1 (stereo not given),10.1
10,CCCCNS(=O)(=O)c1ccc(NC(=O)C2CCCO2)cc1 (stereo not given),6.1
11,CCCCNC(=O)c1ccc(NC(=O)C2CCCO2)cc1 (stereo not given),0.89
12,CC(C)COC(=O)c1ccc(NC(=O)C2C3C=CC(C3)C2C(=O)O)cc1 (stereo not given),58.1
13,COC(=O)c1ccc(NC(=O)C2C3C=CC(O3)C2C(=O)O)cc1 (stereo not given),-12.1
14,Cn1ncc(C#N)c1NC(=O)C1CC(c2ccc(Cl)c(Cl)c2)=NO1 (stereo not given),-5.17
15,COC(=O)c1[nH]c2ccccc2c1NC(=O)CN1CC(C)OC(C)C1 (stereo not given),-0.75
16,CCOC(=O)N1CCN(C(=O)Cc2ccc(C)cc2)CC1,-3.57
17,CN(C)C(CNC(=S)Nc1ccccc1Cl)c1cccnc1 (stereo not given),7.94
18,CCCCOC(=O)c1ccc(NC(=O)C(=O)NCC2CCCO2)cc1 (stereo not given),34.8
19,CCOC(=O)c1ccc(NC(=O)C(=O)NCC2CCCO2)cc1 (stereo not given),65.4
20,COc1ccc(Br)c2oc(S)cc(=O)c12,-4.76
21,CCN(CC)C(=O)C1CCCN(Cc2ccc(F)c(F)c2)C1 (stereo not given),-6.74
22,CCC(CC)C(=O)Nc1ccc([N+](=O)[O-])cn1,1.14
23,CCCc1nc(SCC(=O)Nc2cc(C)on2)c2c(=O)n(C)c(=O)n(C)c2n1,5.55
24,CCCCn1c(/N=C/c2ccc(N(C)C)cc2)nc2ccccc21,-13.8
25,Cc1cccc(NCc2nc3ccccc3n2C)c1,-0.92

row,Structure (SMILES),inhibition [%]
1,Cc1ccc(NCc2nc3ccccc3n2C)cc1,6.89
2,Cn1c(CNc2ccccc2)nc2ccccc21,5.08
3,Cn1c(Cl)nc2ccccc21,-1.9
4,CN(C)c1ccc(-c2nc3ccccc3n2C)cc1,-2.73
5,CC(=O)Nc1nc(=S)n(-c2ccccc2)[nH]1,-1.91
6,COC(=O)C1CCN(C(=O)COC(=O)CC(NC(C)=O)c2ccccc2)CC1 (stereo not given),-3.65
7,Fc1cccc2sc(N3CCCCC3)nc12,-9.23
8,COc1ccccc1NC(=O)CCc1nc(-c2ccccc2F)no1,2
9,O=C(NC1=NC2CCCCC2N1)c1ccccc1 (stereo not given),1.79
10,Cc1ccc(O)c(C2=Nc3ccccc3N=C(c3cccc([N+](=O)[O-])c3)C2)c1,3.86
11,Cc1ccc(C2=Nc3ccccc3N=C(c3ccc([N+](=O)[O-])cc3)C2)c(O)c1,0.53
12,CCc1cccc(CC)c1NC(=S)Nc1cccc(Cl)c1Cl,2.37
13,CCn1c(=O)c(-c2nc3ccccc3[nH]2)c(O)c2ccccc21,43.3
14,CCCCCn1c(=O)c(-c2nc3ccccc3[nH]2)c(O)c2ccccc21,52.9
15,CCn1c(=O)c(C(=O)Nc2ccccn2)c(O)c2ccccc21,-3.43
16,CCCn1nc(C(=O)Nc2nc3ccccc3[nH]2)c2ccccc2c1=O,59.6
17,CC1Cc2ccccc2N1C(=O)c1ccc(N2CCCC2)c([N+](=O)[O-])c1 (stereo not given),4.46
18,CCN(C(=O)CSc1nc(-c2ccccc2)c(-c2ccccc2)[nH]1)C1CCS(=O)(=O)C1 (stereo not given),0.12
19,CSc1ncccc1C(=O)OCC(=O)N(CC(C)C)C1CCS(=O)(=O)C1 (stereo not given),-5.78
20,CCCn1c(SCC(=O)Nc2ccc(OC)cc2[N+](=O)[O-])n[nH]c1=O,1.11
21,O=C1Nc2ccccc2N(O)N1c1ccc(Cl)cc1,-3.86
22,O=C(C1=C[C@@H](C2CC2)C[C@@H](OCc2ccc(CO)cc2)O1)N1CCN(Cc2ccccc2)CC1,0.13
23,O=C(CCC(=O)N1CCN(c2ccccn2)CC1)Nc1nnc(C(F)(F)F)s1,-6.15
24,COc1ccccc1N1CCN(C(=O)COc2ccc(S(=O)(=O)NC(C)(C)C)cc2)CC1,0.98
25,CN1CC=C(c2c[nH]c3ccccc23)CC1,-7.46

row,Structure (SMILES),inhibition [%]
1,O=C(Nc1ccc2c(c1)OCO2)c1ccc(Br)s1,9.98
2,O=C(Nc1nnc(-c2ccco2)o1)C1CC1,4.4
3,O=C(Nc1nnc(-c2ccco2)o1)c1ccc(S(=O)(=O)N2CCCC2)cc1,41.6
4,CCC(=O)Nc1nnc(-c2ccco2)o1,10.2
5,CC(=O)Nc1nnc(-c2ccco2)o1,0.62
6,CN(C)S(=O)(=O)c1ccc(C(=O)Nc2nnc(-c3ccco3)o2)cc1,-14.7
7,Cc1nn(-c2ccccc2)c(C)c1C(=O)Nc1ccc(N2CCOCC2)cc1,-4.12
8,O=C(Nc1nnc(-c2ccco2)o1)c1ccc(N2C(=O)CCC2=O)cc1,-1.43
9,CCN(c1ccccc1)S(=O)(=O)c1ccc(C(=O)Nc2nnc(-c3ccco3)o2)cc1,61.3
10,COCCCNC(=O)CN(c1cc(Cl)ccc1OC)S(=O)(=O)c1ccc(C)c([N+](=O)[O-])c1,-9.07
11,O=C(c1ccco1)N1CCN(c2ccc(S(=O)(=O)N3CCCC3)cc2)CC1,-12.6
12,Cc1ccc(NCCNc2ccc(C)cc2)cc1,5.4
13,C[N+](C)(CC#Cc1ccccc1)CC(=O)c1ccc(Cl)cc1,0.9
14,Cc1ccc(-c2cc(C(=O)N/N=C/c3c(C)nn(C)c3C)c3ccccc3n2)c(C)c1,-2.59
15,CCCc1nnc2n1N=C(c1ccc([N+](=O)[O-])cc1)CS2,3
16,Cn1nnc(NC(=O)c2ccc3ccccc3c2)n1,0.14
17,O=C(COc1ccccc1)Nc1nnc(-c2ccco2)o1,-3.85
18,O=C(Nc1nnc(-c2ccco2)o1)c1cccc(N2C(=O)CCC2=O)c1,2.38
19,Cc1cccc(NC(=O)c2ccc([N+](=O)[O-])s2)c1C,53.1
20,O=C(Nc1ccncc1)c1ccc2ccccc2c1,1.37
21,O=C(Cc1ccccc1)Nc1nnc(-c2ccco2)o1,1.37
22,Cc1cccc(C)c1NC(=O)c1ccc([N+](=O)[O-])s1,11.5
23,Cc1cccc(C(=O)Nc2nnc(-c3ccncc3)o2)c1,62.6
24,COc1ccc(OC)c2c(C)cc(N3CCN(C(=O)c4ccc(F)cc4)CC3)nc12,8.6
25,O=C(/C=C/c1ccco1)Nc1ccccc1N1CCCCC1,10.2

row,Structure (SMILES),inhibition [%]
1,Cc1c(NC(=S)N/C(=N/S(=O)(=O)c2ccc(Cl)cc2)c2ccccc2)c(=O)n(-c2ccccc2)n1C,3.87
2,Cc1ccc(S(=O)(=O)Nc2cccc(C(=O)Nc3cc(C)ccn3)c2)cc1,7.87
3,Cc1ccc(C2=NC3(CCCCCC3)NC2=S)cc1,7.91
4,Cc1ccc(Cl)cc1-c1ccc(C=Nc2ccc(N3CCOCC3)cc2)o1,9.51
5,Clc1cccc(-c2ccc(C=Nc3ccc(N4CCOCC4)cc3)o2)c1,32.1
6,COc1cccc(CN2CCCCC2C(=O)O)c1 (stereo not given),-3.4
7,Clc1ccc(-c2nc(NCCN3CCOCC3)c3ccccc3n2)cc1,11.1
8,Clc1cccc(-c2nc(NCCCN3CCOCC3)c3ccccc3n2)c1,15
9,COc1ccc(-c2nn(-c3ccccc3C)cc2CNC(C)c2cn(C)nc2C)cc1F (stereo not given),-2.3
10,COc1ccc(NC(=O)CSc2nnc(Cn3c(=O)sc4ccccc43)n2C)cc1OC,-2.38
11,CCOC(=O)c1sc2nc(C)n(N)c(=O)c2c1C,3.43
12,CCOC(=O)c1sc2nc(Cc3ccc(Cl)cc3)[nH]c(=S)c2c1C,62.6
13,CCC(=NCc1ccc2c(c1)OCO2)c1c(O)n(C)c(=O)n(C)c1=O,-0.05
14,Clc1cccc(Cl)c1/C=N/Nc1c(Cl)cncc1Cl,-5.97
15,COc1ccc(/C=C2\C(=O)c3ccccc3OC2c2ccccc2)cc1 (stereo not given),0.26
16,O=C(N/N=C/c1ccc[nH]1)c1ccccc1O,-6.87
17,Cc1ccc(N=Cc2ccc[nH]2)c(O)c1,-2.8
18,Cc1ccc(CCSc2ccc(F)cc2)cn1,0.68
19,CN1CCN(Cc2ccc(-c3ccc(Cl)cc3)o2)CC1,4.34
20,O=C(O)CCc1ccc(-c2ccc(Cl)cc2)o1,62.7
21,O=C(COCC(=O)N1CCOCC1)N1CCOCC1,-0.86
22,COc1ccc(OC)c(-n2nnnc2SCC(=O)Nc2nc(C)c(C)s2)c1,-6.27
23,COc1ccc(C(=O)Nc2ccccc2Cc2ccccc2)c(OC)c1,12.6
24,CCOCCOC(=O)c1ccc(-n2cnc(C)n2)nc1,1.52
25,C=CCOC(=O)c1ccc(-n2cnc(C)n2)nc1,34.4

# Source: PubChem BioAssay AID1626 (SRMLSC, 2009)
